Here are results for 21 compounds from PubChem BioAssay (EPA / NIEHS).

“And” between values parts separate entries of the source, which are not always exact repeats. Identical values can stand only once. Inconclusive results are not listed. The source made the active and inactive calls. The calls were made as follows: active = hit-call score of the fitted dose curve at least 0.9, where 1 is the maximum; inconclusive = response in the unintended direction; inactive = score below 0.9.

The target of experiment [1] is human Peripheral-type Benzodiazepine Receptor (PBR), TSPO (gene 706) (UniProt P30536). The experiment is described as follows: NVS_MP_hPBR: NovaScreen (NVS) Membrane Protein Assay for human Peripheral-type Benzodiazepine Receptor (PBR) (AID 2283331).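 Also: hits reduce radioligand binding relative to DMSO baseline.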 In short, it runs like this:
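Radioligand displacement on human colonic cell membranes, 1 h incubation; bound radioactivity by filtration and scintillation counting. Primary screen in duplicate at 25 uM single concentration, actives followed up in concentration series; loss of binding versus DMSO.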

In experiment [2] the target is rat Thyrotropin Releasing Hormone Receptor (TRH), Trhr (gene 25570) (UniProt Q01717). In words: NVS_GPCR_rTRH: NovaScreen (NVS) G Protein-Coupled Receptor Assay for rat Thyrotropin Releasing Hormone Receptor (TRH) (AID 2283329).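 Also: hit means lower bound tracer signal versus DMSO baseline.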 The method, boiled down: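 Test compounds are screened at 25 uM in duplicate against radioligand binding in rat forebrain membranes, with active pairs followed up over a concentration range. Detection uses filter-based radiodetection after a 4 h exposure.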

Experiment [3] has as its target rat Gamma-Aminobutyric Acid Type A Receptor, Non-Selective (GABAR-NonSelective), Gabra1 (gene 29705) (UniProt P62813). In words: NVS_LGIC_rGABAR_NonSelective: NovaScreen (NVS) Ligand-Gated Ion Channel Assay for rat Gamma-Aminobutyric Acid Type A Receptor, Non-Selective (GABAR-NonSelective) (AID 2283326). In short, it runs like this:
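Radioligand displacement on rat whole-brain extract, 1 h, filter scintillation readout; signal loss fitted versus DMSO. Primary screen in duplicate at 25 uM; hits (e.g. ≥30% inhibition) retested in concentration-response up to 50 uM.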

Experiment [4] has as its target rat Neurotensin Receptor (NTS), Ntsr1 (gene 366274) (UniProt P20789). In words: NVS_GPCR_rNTS: NovaScreen (NVS) G Protein-Coupled Receptor Assay for rat Neurotensin Receptor (NTS) (AID 2283308). The method, boiled down:
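Rat forebrain membranes; radioligand binding with competitive displacement, read by filter-based scintillation counting 1 h after dosing. Primary screen in duplicate at 25 uM; actives (e.g., 30% inhibition) rerun in concentration-response up to 50 uM, loss-of-signal versus DMSO.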

The target in experiment [5] is rat Adrenergic Receptor, Alpha 2 (Adra2), Non-selective Binding, Adra2a (gene 25083) (UniProt P22909). The experiment is described as follows: NVS_GPCR_rAdra2_NonSelective: NovaScreen (NVS) G Protein-Coupled Receptor Assay for rat Adrenergic Receptor, Alpha 2 (Adra2), Non-selective Binding (AID 2283299). In short, it runs like this:
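Rat cortical membranes, radioligand competitive displacement read by filter-based scintillation counting 1.25 hours after dosing. Primary screen in duplicate at 25 uM; actives followed up in concentration series.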

Experiment [6] addresses Sodium channel protein type 1 subunit alpha (Rattus norvegicus) (UniProt P04774). The experiment is described as follows: NVS_IC_rNaCh_site2: NovaScreen (NVS) Ion Channel Assay for rat Sodium Channel, Site 2 (NaCh) (AID 2283322).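 Also: hit means loss of radioligand binding signal relative to DMSO so AC50 marks displacement.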 In short, it runs like this:
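Membranes: rat forebrain. Format: competitive radioligand displacement, filter separation, scintillation readout, 1 h exposure. Primary screen in duplicate at 25 uM; actives retested in concentration series.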

In experiment [7] the target is rat Oxytocin Receptor (OXT), Oxtr (gene 25342) (UniProt P70536). The experiment is described as follows: NVS_GPCR_rOXT: NovaScreen (NVS) G Protein-Coupled Receptor Assay for rat Oxytocin Receptor (OXT) (AID 2283330). The method, boiled down:
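Radioligand displacement on rat uterine membranes, 1 h incubation, filter-based scintillation counting. Chemicals were screened in duplicate at 25 uM, and those passing threshold were retested in concentration-response up to 50 uM. Loss of binding was fitted versus DMSO.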

Experiment [8] addresses Voltage-dependent N-type calcium channel subunit alpha-1B (Rattus norvegicus) (UniProt Q02294). The experiment is described as follows: NVS_IC_rCaChN: NovaScreen (NVS) Ion Channel Assay for rat Calcium Channel, Type N (CaChN) (AID 2283317).
Experiment [9] concerns the target human Serotonin, 5-Hydroxytryptamine Receptor 3 (5HT3), HTR3A (gene 3359) (UniProt P46098). The experiment is described as follows: NVS_LGIC_h5HT3: NovaScreen (NVS) Ligand-Gated Ion Channel Assay for human Serotonin, 5-Hydroxytryptamine Receptor 3 (5HT3) (AID 2283325). In short, it runs like this:
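Radioligand displacement binding to human 5-HT3 from HEK293 membranes, read by filter-based scintillation counting after 1 h. Screen at 25 uM in duplicate; chemicals passing threshold were retested in concentration-response up to 50 uM.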

Experiment [10] has as its target rat Neonicotinoid receptor (NNR), Chrna7 (gene 25302) (UniProt Q05941). The experiment is described as follows: NVS_LGIC_rNNR_BungSens: NovaScreen (NVS) Ligand-Gated Ion Channel Assay for rat Neonicotinoid receptor (NNR) (AID 2283315). In short, it runs like this:
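Radioligand displacement binding on rat cortical membranes, 2.5 h incubation, filtration and scintillation counting. Loss of specific binding fitted relative to DMSO.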

Experiment [11] deals with bovine Gamma-Aminobutyric Acid Type A Receptor BDZ, alpha 5 site (GABARa5), GABRA5 (gene 523515) (UniProt Q08E50). In words: NVS_LGIC_bGABARa5: NovaScreen (NVS) Ligand-Gated Ion Channel Assay for bovine Gamma-Aminobutyric Acid Type A Receptor BDZ, alpha 5 site (GABARa5) (AID 2283323). In short, it runs like this: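 Radioligand competitive displacement binding on bovine hippocampal membranes, read 1 hr after dosing by filter-based scintillation counting. Primary screen at 25 uM in duplicate; actives (e.g. ≥30% inhibition) then run in concentration-response up to 50 uM.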

For experiment [12], the target named is rat Gamma-Aminobutyric Acid Type B Receptor (GABBR), Gabbr1 (gene 81657) (UniProt Q9Z0U4). The experiment is described as follows: NVS_GPCR_rGABBR: NovaScreen (NVS) G Protein-Coupled Receptor Assay for rat Gamma-Aminobutyric Acid Type B Receptor (GABBR) (AID 2283301). The method, boiled down: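 Radioligand displacement on rat cortical membranes, 1 h, filter-based scintillation counting. Primary screen at 25 uM in duplicate; compounds passing threshold re-tested in concentration-response up to 50 uM; loss of binding fitted against DMSO.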

Experiment [13] addresses bovine Gamma-Aminobutyric Acid Type A Receptor BDZ, alpha 1 site (GABARa1), GABRA1 (gene 780973) (UniProt P08219). The experiment is described as follows: NVS_LGIC_bGABARa1: NovaScreen (NVS) Ligand-Gated Ion Channel Assay for bovine Gamma-Aminobutyric Acid Type A Receptor BDZ, alpha 1 site (GABARa1) (AID 2283321). In short, it runs like this: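 Radioligand competition binding on bovine cortical membranes, 0.75 h, filter-based scintillation counting. Primary single concentration 25 uM in duplicate; actives rerun in concentration-response to 50 uM max. Loss of signal fitted versus DMSO.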

Chain of human Peripheral-type Benzodiazepine Receptor (PBR), TSPO (gene 706) (P30536 whole entry, looked up): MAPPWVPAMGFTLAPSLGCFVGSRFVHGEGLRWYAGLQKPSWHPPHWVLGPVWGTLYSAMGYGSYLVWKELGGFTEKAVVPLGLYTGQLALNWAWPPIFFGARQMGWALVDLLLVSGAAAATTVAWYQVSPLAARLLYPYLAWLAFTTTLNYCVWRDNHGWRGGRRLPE
Chain of rat Thyrotropin Releasing Hormone Receptor (TRH), Trhr (gene 25570) (Q01717 whole entry, looked up): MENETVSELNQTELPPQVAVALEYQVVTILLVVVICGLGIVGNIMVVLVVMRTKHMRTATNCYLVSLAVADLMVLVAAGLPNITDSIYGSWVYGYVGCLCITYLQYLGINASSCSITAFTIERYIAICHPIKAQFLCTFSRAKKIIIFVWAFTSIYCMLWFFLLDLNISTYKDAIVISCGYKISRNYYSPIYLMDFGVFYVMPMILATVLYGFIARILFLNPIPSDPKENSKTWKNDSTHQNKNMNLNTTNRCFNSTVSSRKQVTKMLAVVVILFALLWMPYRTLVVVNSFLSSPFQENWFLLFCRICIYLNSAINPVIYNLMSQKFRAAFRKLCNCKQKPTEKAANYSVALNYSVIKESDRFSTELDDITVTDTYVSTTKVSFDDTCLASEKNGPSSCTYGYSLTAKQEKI
Chain of rat Oxytocin Receptor (OXT), Oxtr (gene 25342) (P70536 whole entry, looked up): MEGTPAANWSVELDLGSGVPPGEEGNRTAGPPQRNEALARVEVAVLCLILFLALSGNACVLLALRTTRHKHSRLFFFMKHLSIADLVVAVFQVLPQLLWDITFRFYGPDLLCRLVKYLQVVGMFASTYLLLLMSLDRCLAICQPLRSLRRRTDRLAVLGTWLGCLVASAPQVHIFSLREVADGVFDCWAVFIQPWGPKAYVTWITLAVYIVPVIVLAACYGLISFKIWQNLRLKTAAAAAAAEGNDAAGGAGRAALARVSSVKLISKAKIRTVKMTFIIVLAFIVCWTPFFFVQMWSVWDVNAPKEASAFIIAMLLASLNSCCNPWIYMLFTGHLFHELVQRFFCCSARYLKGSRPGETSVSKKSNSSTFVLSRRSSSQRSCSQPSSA
Chain of rat Gamma-Aminobutyric Acid Type A Receptor, Non-Selective (GABAR-NonSelective), Gabra1 (gene 29705) (P62813 whole entry, looked up): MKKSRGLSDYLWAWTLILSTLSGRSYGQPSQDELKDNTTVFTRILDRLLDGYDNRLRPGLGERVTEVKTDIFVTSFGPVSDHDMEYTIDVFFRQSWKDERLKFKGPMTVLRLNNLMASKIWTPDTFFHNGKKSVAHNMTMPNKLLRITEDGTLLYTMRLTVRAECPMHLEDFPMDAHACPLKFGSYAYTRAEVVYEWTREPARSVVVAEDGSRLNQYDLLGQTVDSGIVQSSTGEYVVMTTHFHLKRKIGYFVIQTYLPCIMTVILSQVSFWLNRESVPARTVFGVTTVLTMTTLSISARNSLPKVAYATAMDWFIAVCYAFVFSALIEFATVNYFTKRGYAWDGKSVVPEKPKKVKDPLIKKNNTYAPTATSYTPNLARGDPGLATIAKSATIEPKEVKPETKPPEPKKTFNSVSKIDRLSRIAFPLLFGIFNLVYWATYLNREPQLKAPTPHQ
Chain of rat Neonicotinoid receptor (NNR), Chrna7 (gene 25302) (Q05941 whole entry, looked up): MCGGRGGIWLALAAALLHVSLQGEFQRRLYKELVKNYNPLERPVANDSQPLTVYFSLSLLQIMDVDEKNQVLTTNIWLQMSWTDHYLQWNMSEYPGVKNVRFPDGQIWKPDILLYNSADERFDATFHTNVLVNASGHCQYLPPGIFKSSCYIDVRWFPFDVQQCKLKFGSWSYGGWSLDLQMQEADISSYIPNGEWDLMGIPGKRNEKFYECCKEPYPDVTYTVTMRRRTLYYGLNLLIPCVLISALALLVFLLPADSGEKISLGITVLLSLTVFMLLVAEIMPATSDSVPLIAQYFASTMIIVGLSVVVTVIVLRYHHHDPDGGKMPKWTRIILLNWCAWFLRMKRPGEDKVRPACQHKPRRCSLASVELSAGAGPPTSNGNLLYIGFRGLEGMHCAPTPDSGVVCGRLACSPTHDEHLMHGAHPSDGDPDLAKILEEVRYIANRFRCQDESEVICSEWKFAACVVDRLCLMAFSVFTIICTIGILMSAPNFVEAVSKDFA
Chain of human Serotonin, 5-Hydroxytryptamine Receptor 3 (5HT3), HTR3A (gene 3359) (P46098 whole entry, looked up): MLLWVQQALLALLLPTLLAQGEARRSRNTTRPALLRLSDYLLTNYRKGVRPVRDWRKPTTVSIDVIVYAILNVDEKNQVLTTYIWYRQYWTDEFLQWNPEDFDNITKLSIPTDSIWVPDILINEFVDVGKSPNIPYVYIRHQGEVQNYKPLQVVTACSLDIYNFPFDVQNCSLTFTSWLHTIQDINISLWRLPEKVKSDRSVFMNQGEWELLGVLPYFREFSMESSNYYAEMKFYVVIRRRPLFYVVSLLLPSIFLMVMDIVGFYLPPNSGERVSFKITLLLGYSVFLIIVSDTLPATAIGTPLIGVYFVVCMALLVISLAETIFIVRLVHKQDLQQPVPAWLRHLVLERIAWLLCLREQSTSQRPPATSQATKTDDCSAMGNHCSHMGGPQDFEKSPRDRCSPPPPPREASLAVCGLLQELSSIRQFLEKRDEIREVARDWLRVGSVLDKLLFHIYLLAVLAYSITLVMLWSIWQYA
Chain of bovine Gamma-Aminobutyric Acid Type A Receptor BDZ, alpha 5 site (GABARa5), GABRA5 (gene 523515) (Q08E50 whole entry, looked up): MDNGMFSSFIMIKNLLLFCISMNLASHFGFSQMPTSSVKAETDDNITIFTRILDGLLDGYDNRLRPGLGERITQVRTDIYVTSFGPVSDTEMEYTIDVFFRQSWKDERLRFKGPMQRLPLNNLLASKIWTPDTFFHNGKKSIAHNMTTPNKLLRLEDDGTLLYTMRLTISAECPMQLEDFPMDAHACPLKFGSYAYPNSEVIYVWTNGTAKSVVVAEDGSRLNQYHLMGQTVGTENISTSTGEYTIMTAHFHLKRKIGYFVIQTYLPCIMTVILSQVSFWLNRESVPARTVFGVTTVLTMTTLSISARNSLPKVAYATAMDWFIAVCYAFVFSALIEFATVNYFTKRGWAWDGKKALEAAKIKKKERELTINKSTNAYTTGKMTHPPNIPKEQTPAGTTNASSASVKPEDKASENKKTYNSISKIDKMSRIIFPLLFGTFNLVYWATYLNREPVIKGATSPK
Chain of rat Neurotensin Receptor (NTS), Ntsr1 (gene 366274) (P20789 whole entry, looked up): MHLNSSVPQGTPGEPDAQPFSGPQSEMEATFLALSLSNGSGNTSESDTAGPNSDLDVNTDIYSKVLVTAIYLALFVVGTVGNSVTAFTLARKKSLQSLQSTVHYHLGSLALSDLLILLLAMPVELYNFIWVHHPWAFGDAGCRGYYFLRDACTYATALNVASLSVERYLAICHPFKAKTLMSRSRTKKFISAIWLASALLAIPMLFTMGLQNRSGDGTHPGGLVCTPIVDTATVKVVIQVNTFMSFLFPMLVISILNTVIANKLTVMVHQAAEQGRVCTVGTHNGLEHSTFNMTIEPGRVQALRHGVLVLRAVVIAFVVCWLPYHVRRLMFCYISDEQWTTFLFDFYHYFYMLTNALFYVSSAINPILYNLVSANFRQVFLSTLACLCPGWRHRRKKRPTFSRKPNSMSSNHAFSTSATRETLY
Chain of rat Gamma-Aminobutyric Acid Type B Receptor (GABBR), Gabbr1 (gene 81657) (Q9Z0U4 whole entry, looked up): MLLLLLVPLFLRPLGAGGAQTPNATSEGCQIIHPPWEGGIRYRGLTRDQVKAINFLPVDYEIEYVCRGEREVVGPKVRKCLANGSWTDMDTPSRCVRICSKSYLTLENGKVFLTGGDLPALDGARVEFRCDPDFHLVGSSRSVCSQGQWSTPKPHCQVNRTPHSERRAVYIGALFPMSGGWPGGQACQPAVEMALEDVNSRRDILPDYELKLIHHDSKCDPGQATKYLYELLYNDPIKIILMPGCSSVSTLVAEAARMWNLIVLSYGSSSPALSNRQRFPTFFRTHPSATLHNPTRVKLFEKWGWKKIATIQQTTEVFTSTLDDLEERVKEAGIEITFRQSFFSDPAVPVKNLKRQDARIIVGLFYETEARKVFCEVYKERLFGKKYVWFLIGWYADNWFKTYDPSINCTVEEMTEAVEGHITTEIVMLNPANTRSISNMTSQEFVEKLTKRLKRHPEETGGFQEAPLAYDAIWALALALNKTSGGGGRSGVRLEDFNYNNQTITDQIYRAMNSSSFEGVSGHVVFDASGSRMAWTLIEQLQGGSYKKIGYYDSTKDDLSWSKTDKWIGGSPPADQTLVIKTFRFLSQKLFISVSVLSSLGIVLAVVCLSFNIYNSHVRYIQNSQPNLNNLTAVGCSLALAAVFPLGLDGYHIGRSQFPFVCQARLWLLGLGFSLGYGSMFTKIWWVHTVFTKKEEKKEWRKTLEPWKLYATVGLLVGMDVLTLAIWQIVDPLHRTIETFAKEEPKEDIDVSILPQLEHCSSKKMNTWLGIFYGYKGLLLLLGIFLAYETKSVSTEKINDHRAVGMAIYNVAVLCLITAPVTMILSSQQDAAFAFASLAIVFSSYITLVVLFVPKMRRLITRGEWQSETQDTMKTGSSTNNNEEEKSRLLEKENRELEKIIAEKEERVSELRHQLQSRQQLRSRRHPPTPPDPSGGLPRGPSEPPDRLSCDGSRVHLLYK
Chain of rat Adrenergic Receptor, Alpha 2 (Adra2), Non-selective Binding, Adra2a (gene 25083) (P22909 whole entry, looked up): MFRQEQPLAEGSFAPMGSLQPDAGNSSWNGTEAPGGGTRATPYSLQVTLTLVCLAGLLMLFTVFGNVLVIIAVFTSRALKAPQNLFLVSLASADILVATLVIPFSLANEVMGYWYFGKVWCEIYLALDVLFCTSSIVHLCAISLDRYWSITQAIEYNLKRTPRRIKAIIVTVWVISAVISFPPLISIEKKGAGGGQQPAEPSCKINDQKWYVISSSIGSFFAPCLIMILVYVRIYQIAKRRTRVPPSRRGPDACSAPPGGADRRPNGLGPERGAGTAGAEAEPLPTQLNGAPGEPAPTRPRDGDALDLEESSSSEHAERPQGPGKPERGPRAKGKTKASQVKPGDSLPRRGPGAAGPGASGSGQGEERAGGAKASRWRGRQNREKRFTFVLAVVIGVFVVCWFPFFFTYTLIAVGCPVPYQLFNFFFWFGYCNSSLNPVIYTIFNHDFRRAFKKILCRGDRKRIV

Regarding `N#Cc1c(-c2ccc(Cl)cc2)[nH]c(C(F)(F)F)c1Br`, the half-maximal activity concentration (AC50) in [1] is 0.122 µM (active).

Take `CC(C)(C)N(NC(=O)c1ccc(Cl)cc1)C(=O)c1ccccc1`: the outcome in [2] was inactive.

For `c1cc2c3c(cccc3c1)CC2`, the AC50 in [3] was 1.7 µM (active).

On to `CCCCN(CCCC)SN(C)C(=O)Oc1cccc2c1OC(C)(C)C2`, for which, in [4], the call was inactive.

Consider `Cc1ccc2c(c1N)C(=O)c1ccccc1C2=O`, for which the AC50 in experiment [1] was 13.9 µM (active).

For `C=CC(=O)OCC(CC)(COC(=O)C=C)COC(=O)C=C`, the half-maximal activity concentration (AC50) in experiment [1] is 17.2 µM (active).

`Nc1ccc2ccccc2c1`: the AC50 in [1] is 6.61 µM (active).

In the case of `CC(C)Nc1ccc(Nc2ccccc2)cc1`, in experiment [5], the AC50 is 25 µM (active).

In the case of `CC(C)(C)c1ccc(O)cc1`, the result in [1] was inactive.

For the compound `CCC(C)(C)c1ccc(O)cc1`, in experiment [6], the concentration at half-maximal activity (AC50) is 41.5 µM (active). For the same compound, the compound was classed as inactive in experiment [1].

Turning to `O=P1(N(CCCl)CCCl)NCCCO1` (centres undefined), in experiment [7], the compound was classed as inactive.

With `CO/N=C(/C(=O)OC)c1ccccc1COc1ccccc1C`, the concentration at half-maximal activity (AC50) in [1] is 2.76 µM (active).

With `ClC1=C(Cl)C2(Cl)C3C(Cl)C(Cl)CC3C1(Cl)C2(Cl)Cl` (centres undefined), the result in experiment [8] was inactive.

As for `CCCCOCCOP(=O)(OCCOCCCC)OCCOCCCC`, the result in experiment [6] was inactive. Further, the half-maximal activity concentration (AC50) in [1] was 7.98 µM (active) and 6.27 µM (active).

Take `Nc1ccc(Cl)cc1`: the compound was classed as inactive in [9].

As for `CCOP(=S)(Oc1ccc([N+](=O)[O-])cc1)c1ccccc1` (centres undefined), in experiment [1], the result was inactive.

With `c1ccc2c(c1)sc1ccccc12`, the compound was called inactive in experiment [2].

For `O=S1(=O)OCC2C(CO1)C1(Cl)C(Cl)=C(Cl)C2(Cl)C1(Cl)Cl` (centres undefined), the compound was called inactive in experiment [2].

As to `CSC(C)(C)C=NO`, the compound was called inactive in experiment [10], in experiment [6], in experiment [11] and in experiment [7].

In the case of `CC(C)(C)c1ccccc1OP(=O)(Oc1ccccc1)Oc1ccccc1`, the call in experiment [6] was inactive. The AC50 in experiment [1] was 1.16 µM (active).

Turning to `CCC1(c2ccccc2)C(=O)N=C(O)NC1=O` (centres undefined), the compound was called inactive in experiment [12], in experiment [13] and in experiment [3].

The term AC50 denotes the midpoint of the concentration-response curve, whichever way the signal moves.
